# Compounds with a hit are over-represented: about 3.9% of the library has one in this group of screens.
# DRV1 agonist: activates human resolvin D1 receptor GPR32 | O75388 | CHO-K1 GPR32 beta-arrestin PathHunter luminescence, 90 min; zero percent set by DMSO-only wells | activation, % at 76.9 µM | 48,000 compounds, 2.5% hits;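 active = activation of at least 60% and not above a set upper limit, about 1 call in 100 departs from these limits; inconclusive = activation of 40% to 60%, or above that upper limit; inactive = activation under 40%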
# Target sequence (O75388 whole entry, looked up): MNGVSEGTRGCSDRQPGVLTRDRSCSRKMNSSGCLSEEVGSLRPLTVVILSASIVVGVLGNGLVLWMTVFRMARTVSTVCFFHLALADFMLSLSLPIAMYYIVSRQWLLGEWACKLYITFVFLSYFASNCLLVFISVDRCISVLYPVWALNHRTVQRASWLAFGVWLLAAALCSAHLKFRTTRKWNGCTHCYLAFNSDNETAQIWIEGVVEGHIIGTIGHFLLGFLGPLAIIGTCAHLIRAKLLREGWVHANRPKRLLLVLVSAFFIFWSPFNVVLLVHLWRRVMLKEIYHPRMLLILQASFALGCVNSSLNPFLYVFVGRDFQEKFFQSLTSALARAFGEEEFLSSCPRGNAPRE
#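 Luminescent readout of beta-Gal complementation quantifies ligand-induced beta-arrestin association with GPR32 in CHO-K1 cells; 90 min compound incubation at 37 °C, detection 1 h at room temperature.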
# p53null 39C tox: selectivity test: cytotoxicity in p53 null cells, nonpermissive temperature. H1299 p53-null (neo) cells, 39C, ATPlite viability, 24 h. Potency, µM (doses to about 46.1 µM), actives largely listed as cytotoxic. AID 904. 55,000 compounds, 0.97% hits; note: nearly all actives have a fitted effect of over 50% in size
#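 Luminescent ATP signal reported cell survival after H1299 lines (neo, p53 null; or p53 A138V) received up to 46 uM compound and 24 hr incubation at 39C.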
# HTT-AS promoter: activators of huntingtin-antisense promoter activity; HEK293 HTT-AS promoter firefly luciferase reporter, 24 h; response scale: percent change from vehicle, -100% = no light; 48,000 compounds, 0.24% hits; Potency, µM (highest dose often 57.5 µM), actives largely listed as activators; note: nearly all actives have a fitted effect of over 55% in size
#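 HEK293 cells carrying firefly luciferase reporters were seeded at 2,500 per well in Opti-MEM and cultured for 24 h. They were then treated with compounds at up to 57.5 uM final for 24 h at 37 degrees C before Dual-Glo luminescence readout.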
# p53null 32C kill: p53 null cell cytotoxicity, permissive temperature. H1299-neo p53 null cells, ATP luminescence, 24 h, 32C. Potency, µM (doses to about 46.1 µM), actives largely listed as cytotoxic. 55,000 compounds, 0.62% hits. AID 903; note: nearly all actives have a fitted effect of over 55% in size
#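 Cells lacking p53 (H1299-neo) are plated at 600 per well and allowed to settle overnight at 37C. Test compounds (up to 46 uM) are added and held 24 hours at 32C, then ATP is quantified by luminescence.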
# HTT promoter inh: inhibits huntingtin promoter activity; HEK293 HTT promoter firefly luciferase reporter, 24 h; Potency, µM (highest dose often 57.5 µM), hits mostly inhibitors; 48,000 compounds, 0.93% hits; AID 1508623; note: nearly all actives have a fitted effect of over 50% in size
#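 Luminescence was read after Dual-Glo reagent and a 10 min room-temperature incubation. Values were normalized to vehicle (0% activity) and zero RLU (-100% activity). Reporter HEK293 cells had been exposed to compounds (up to 57.5 uM final) for 24 h.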
# A number is an active result; – = inactive; ? = inconclusive; · = no result shown; [ ] = dose if it differs, or a comment. Unless noted, calls come from the whole dose curve; as a rule, active = well fitted curve in the direction sought with a large enough effect; inconclusive = small, poorly fitted or top-dose-only effect, or another doubt; inactive = no such curve, though single readings can be large; an effect the other way counts as inactive or inconclusive.
SMILES,DRV1 agonist,p53null 39C tox,HTT-AS promoter,p53null 32C kill,HTT promoter inh
O=C(CCCCCCC(=O)Nc1ccc([C@H]2O[C@@H](CSc3nc(-c4ccccc4)c(-c4ccccc4)o3)C[C@@H](c3ccc(CO)cc3)O2)cc1)NO,·,·,–,·,–
Cc1cc(Br)ccc1NC(=O)C(Cc1ccccc1)NS(=O)(=O)c1ccc(Br)s1 (configuration not stated),65,?,–,–,–
O=C(Nc1ccc(Cl)c(Cl)c1)C1CC1,83,·,–,·,–
CC(C)c1ccc(NC(=O)C2CCN(S(=O)(=O)c3cccc4nonc34)CC2)cc1,–,–,–,–,–
CCOC(=O)N1CCN([N+]([O-])=NOc2cc(ON=[N+]([O-])N3CCN(C(=O)OCC)CC3)c([N+](=O)[O-])cc2[N+](=O)[O-])CC1,·,·,–,·,–
CC(C)(C)OC(=O)N1CCC(c2c(C(=O)NCCN3CCC(Cc4ccccc4)CC3)cnn2-c2ccc(F)cc2)CC1,–,25µM,–,?,?
CC(C)OP(=O)(CP(=O)(OC(C)C)OC(C)C)OC(C)C,–,·,–,·,–
COc1ccc(C2c3c(-c4ccccc4O)n[nH]c3C(=O)N2CCc2ccccc2)cc1 (configuration not stated),–,?,–,–,?
COc1ccc(CCN2CCC(CNC(=O)c3cnn(-c4cccc(Cl)c4)c3C3CCN(C(=O)OC(C)(C)C)CC3)CC2)cc1,–,20µM,–,–,–
CC(=O)N[C@@H]1[C@H](O[C@@H]2c3ccc(c(Cl)c3)Oc3cc4cc(c3O[C@H]3O[C@H](CO)[C@@H](O)[C@H](O)[C@H]3NC(=O)CCCCCCCC(C)C)Oc3ccc(cc3Cl)C[C@H]3NC(=O)[C@H](N)c5ccc(O)c(c5)Oc5cc(O)cc(c5)[C@H](NC3=O)C(=O)N[C@H]4C(=O)N[C@H]3C(=O)N[C@@H]2C(=O)N[C@@H](C(=O)O)c2cc(O)cc(O[C@H]4O[C@H](CO)[C@@H](O)[C@H](O)[C@H]4O)c2-c2cc3ccc2O)O[C@H](CO)[C@@H](O)[C@@H]1O,·,·,–,·,–
Cc1ccc(NC(=O)c2ccc(C)c(S(=O)(=O)N3CCCCCC3)c2)cc1,–,–,–,–,?
CC(C)(C)c1cnc(CSc2cnc(NC(=O)C3CCNCC3)s2)o1,·,·,–,·,?
COc1ccc(N2Cc3cccc(C(=O)Nc4ccc(C(C)C)cc4)c3C2=O)cc1,–,3.98µM,–,?,–
COc1ccc2oc(=Nc3ccccc3)c(-c3nc4ccccc4[nH]3)cc2c1,·,·,·,11µM,·
CCc1ccc(C2=CC(c3cccc(C)c3)n3c(nc4ccccc43)N2)cc1 (configuration not stated),–,10µM,?,10µM,–
Cc1ccc(NC(=O)c2ccc(F)c(S(=O)(=O)NCCc3ccccc3)c2)cc1F,–,–,–,–,28µM
COCCOCC(OC)OC,–,·,–,·,–
Cc1nc(-c2ccc(F)cc2)sc1CCNC(=O)c1ccccc1,62.2,–,–,–,–
Cc1nc2c(C(=O)NCCc3ccc(Cl)cc3)c[nH]n2c(=O)c1Cc1ccccc1F,–,?,–,?,–
CC(C)C[C@H](N)c1nnc(SCc2ccc(Cl)cc2Cl)o1,77,?,–,–,–
Cc1ncc([N+](=O)[O-])n1C,–,·,–,·,–
O=C1c2[nH]nc(-c3ccccc3O)c2C(c2cccc(OCc3ccccc3)c2)N1CCCO (configuration not stated),–,–,–,–,?
Cc1ccc2ccc(Cl)cc2n1,–,·,–,·,–
COc1cc2nccc(Oc3ccc(NC(=O)C4(C(=O)Nc5ccc(F)cc5)CC4)cc3)c2cc1OC,·,·,–,·,–
COc1ccc(NS(=O)(=O)c2ccc3c(c2)CCCN3C(=O)C2CCC2)cc1OC,?,–,–,–,1.78µM
SMILES,DRV1 agonist,p53null 39C tox,HTT-AS promoter,p53null 32C kill,HTT promoter inh
CC(C)c1ccccc1NC(=O)CSc1nnc(COc2ccccc2)o1,–,–,–[11.5 µM],–,–[11.5 µM]
O=C(COc1cccc(Cl)c1)N1CCC(c2nc3ccccc3s2)CC1,71.6,–,–,–,–
Cc1cccc(NC(=O)CSc2nc(C)c(Cc3ccccc3)c(=O)[nH]2)c1,68.4,–,–,–,–
Cc1ccc(C(=O)N(CCCN)[C@@H](c2oc3cc(Cl)ccc3c(=O)c2Cc2ccccc2)C(C)C)cc1,·,·,–,·,–
O=C(c1ccc(C=Cc2n[nH]c3ccccc23)cc1)N1CCNCC1,·,·,–,·,–
O=C(C=Cc1cccnc1)NCCCCC1CCN(C(=O)c2ccccc2)CC1,·,·,–,·,–
COc1ccc(-c2nc(SCC(=O)c3ccc(Br)cc3)n[nH]2)cc1,113.9,–,–,–,–

# Screening results deposited in PubChem by National Center for Advancing Translational Sciences (NCATS).
